Experimental data as given in PubChem BioAssay (NCATS).
Inconclusive results are not listed. Activity calls are given as the source filed them. The call rests on the fitted dose curve; in most records, active means well fitted curve in the direction sought with a large enough effect; inconclusive means small, poorly fitted or top-dose-only effect, or another doubt; inactive means no such curve, though single readings can be large; an effect the other way counts as inactive or inconclusive.

Tests used:
[1] = qHTS of pediatric cancer cell lines to identify multiple opportunities for drug repurposing: Primary screen for RD cells (AID 1347104); further: nearly all actives have a fitted effect of over 55% in size; further: potency means the concentration at half of the fitted maximal effect
Summary of the method: (§1)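 Readout: CellTiter-Glo luminescence, 48 h treatment. Controls DMSO (neutral) and bortezomib 2.3 µM final (positive). Potency and efficacy taken from primary-screen concentration-response curves.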

[2] = qHTS of pediatric cancer cell lines to identify multiple opportunities for drug repurposing: Primary screen for MG 63 (6-TG R) cells (AID 1347105); further: nearly all actives have a fitted effect of over 50% in size
Summary of the method: as §1

[3] = qHTS of pediatric cancer cell lines to identify multiple opportunities for drug repurposing: Primary screen for control Hh wild type fibroblast cells (AID 1347106);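 further: series mostly up to about 46 µM; a drop in luminescence marks cytotoxicity and a rise apparent proliferation; nearly all actives have a fitted effect of over 55% in size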
Summary of the method: (§2)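 Cells (500-1,000/well) in growth media were settled 5 h at 37 degrees C, then given compounds for 48 h. Viability was read as CellTiter-Glo luminescence. Primary runs used MIPE at 11 points (0.78 nM-46 µM) and NPC at 8 points (0.59 nM-46 µM); follow-ups used 11 points.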

[4] = qHTS of pediatric cancer cell lines to identify multiple opportunities for drug repurposing: Primary screen for Rh30 cells (AID 1347107); further: series mostly up to about 46 µM; nearly all actives have a fitted effect of over 75% in size
Summary of the method: as §2

[5] = qHTS of pediatric cancer cell lines to identify multiple opportunities for drug repurposing: Primary screen for Rh41 cells (AID 1347108); further: nearly all actives have a fitted effect of over 70% in size; further: potency means the concentration at half of the fitted maximal effect
Summary of the method: as §1

[6] = qHTS of pediatric cancer cell lines to identify multiple opportunities for drug repurposing: Confirmatory screen for SK-N-MC cells (AID 1347111);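 further: potency means the concentration at half of the fitted maximal effect; cells exposed to compound for 48 h before the readout; nearly all actives have a fitted effect of over 70% in size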
Summary of the method: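 Metabolically active cells were quantified by ATP-dependent luminescence (CellTiter-Glo, 15 min at room temperature) following 48 h treatment. Cells had been plated at 500-1,000 per well and settled for 5 h beforehand.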

[7] = qHTS of pediatric cancer cell lines to identify multiple opportunities for drug repurposing: Confirmatory screen for BT-12 cells (AID 1347112); further: nearly all actives have a fitted effect of over 55% in size
Summary of the method: as §2

[8] = qHTS of pediatric cancer cell lines to identify multiple opportunities for drug repurposing: Confirmatory screen for DAOY cells (AID 1347114); further: nearly all actives have a fitted effect of over 65% in size
Summary of the method: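 Viability measured as metabolically active cells via CellTiter-Glo luminescence following 48 hours of compound exposure, 11-point dilutions in confirmatory testing. 500-1,000 cells/well plated 5 hours before dosing; controls were DMSO and 2.3 µM bortezomib.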

[9] = qHTS of pediatric cancer cell lines to identify multiple opportunities for drug repurposing: Confirmatory screen for NB-EBc1 cells (AID 1347115);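 further: potency means the concentration at half of the fitted maximal effect; cells exposed to compound for 48 h before the viability read; nearly all actives have a fitted effect of over 45% in size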
Summary of the method: as §2

[10] = qHTS of pediatric cancer cell lines to identify multiple opportunities for drug repurposing: Confirmatory screen for U-2 OS cells (AID 1347122); further: nearly all actives have a fitted effect of over 65% in size; further: potency means the concentration at half of the fitted maximal effect
Summary of the method: as §2

[11] = qHTS of pediatric cancer cell lines to identify multiple opportunities for drug repurposing: Confirmatory screen for Rh41 cells (AID 1347123);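 further: 48 h compound exposure; nearly all actives have a fitted effect of over 60% in size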; further: potency means the concentration at half of the fitted maximal effect
Summary of the method: as §2

[12] = qHTS of pediatric cancer cell lines to identify multiple opportunities for drug repurposing: Confirmatory screen for RD cells (AID 1347124);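 further: cells exposed to compound for 48 h before viability readout; nearly all actives have a fitted effect of over 65% in size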
Summary of the method: as §2

[13] = qHTS of pediatric cancer cell lines to identify multiple opportunities for drug repurposing: Confirmatory screen for BT-37 cells (AID 1347117); further: potency means the concentration at half of the fitted maximal effect; nearly all actives have a fitted effect of over 55% in size
Summary of the method: as §2

[14] = qHTS of pediatric cancer cell lines to identify multiple opportunities for drug repurposing: Confirmatory screen for TC32 cells (AID 1347118);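 further: potency means the concentration at half of the fitted maximal effect; cells exposed to compound for 48 h before the read; nearly all actives have a fitted effect of over 65% in size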
Summary of the method: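 Measured quantity: luminescence from CellTiter-Glo, reflecting metabolically active TC32 cells following 48 h of compound. Curves came straight from multi-point titrations, with 8 or 11 points in primary and 11 in confirmatory screening.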

[15] = qHTS of pediatric cancer cell lines to identify multiple opportunities for drug repurposing: Confirmatory screen for MG 63 (6-TG R) cells (AID 1347119); further: nearly all actives have a fitted effect of over 55% in size
Summary of the method: as §2

[16] = qHTS of pediatric cancer cell lines to identify multiple opportunities for drug repurposing: Confirmatory screen for control Hh wild type fibroblast cells (AID 1347121); further: nearly all actives have a fitted effect of over 70% in size
Summary of the method: as §2

Measured: Potency

C[C@@H](N)[C@@H](O)c1ccccc1
inactive: [1] | [2] | [3] | [4] | [5]

C[C@]12CC[C@H]3[C@@H](CCC4=CC(=O)CC[C@@H]43)[C@@H]1CC[C@@H]2OC(=O)CCc1ccco1
inactive: [1] | [2] | [3] | [4] | [5]

C#CC(O)(C=CCl)CC (stereo unspecified)
inactive: [1] | [2] | [3] | [4] | [5]

O=C(CCCN1CCC2(CC1)C(=O)NCN2c1ccccc1)c1ccc(F)cc1
inactive: [1] | [2] | [3] | [4] | [5]

CCC1(CC)C(=O)C=CNC1=O
inactive: [1] | [2] | [3] | [4] | [5]

C#C[C@]1(O)CC[C@H]2[C@@H]3CCC4=CC(=O)CC[C@]4(C)[C@H]3CC[C@@]21C
inactive: [1] | [2] | [3] | [4] | [5]

CC(C(=O)c1ccccc1)N(C)C (stereo unspecified)
inactive: [1] | [2] | [3] | [4] | [5]

C=CCC1([C@H](C)CCC)C(=O)NC(=O)NC1=O
inactive: [1] | [2] | [3] | [4] | [5]

CCN[C@H](C)Cc1cccc(C(F)(F)F)c1
inactive: [1] | [2] | [3] | [4] | [5]

c1ccc(N2CCNCC2)cc1
inactive: [1] | [2] | [3] | [4] | [5]

CN1CC[C@]23c4c5ccc(O)c4O[C@H]2[C@@H](O)CC[C@H]3[C@H]1C5
inactive: [1] | [2] | [3] | [4] | [5]

COP(=S)(OC)Oc1ccc(SC)c(C)c1
inactive: [1] | [2] | [3] | [4] | [5]

CN1C(=O)NC(=O)C(C)(C2=CCCCC2)C1=O (stereo unspecified)
inactive: [1] | [2] | [3] | [4] | [5]

NC(=O)CS(=O)C(c1ccccc1)c1ccccc1 (stereo unspecified)
inactive: [1] | [2] | [3] | [4] | [5]

COc1c2c(cc3c1OCO3)CCN(C)C2
inactive: [1] | [2] | [4] | [5]

CCC1(c2ccc(N)cc2)CCC(=O)NC1=O (stereo unspecified)
inactive: [1] | [2] | [3] | [4] | [5]

c1ccc(CN2CCNCC2)cc1
inactive: [1] | [2] | [3] | [4] | [5]

Clc1ccc(C(c2ccc(Cl)cc2)C(Cl)(Cl)Cl)cc1
inactive: [1] | [3] | [4] | [5]

CCCCC/C=C\C/C=C\C/C=C\C/C=C\CCCC(=O)NCC(=O)O
inactive: [1] | [2] | [3] | [4] | [5]

CCC(C)(C)c1ccc(O)cc1
inactive: [1] | [2] | [3] | [4] | [5]

O=c1c(C2CC(c3ccc(-c4ccc(Br)cc4)cc3)Cc3ccccc32)c(O)sc2ccccc12 (stereo unspecified)
inactive: [3]

O=C1CN=C(c2ccccc2)c2cc([N+](=O)[O-])ccc2N1
inactive: [1] | [2] | [3] | [4] | [5]

CNC(C)(C)Cc1ccccc1
inactive: [1] | [2] | [3] | [4] | [5]

CCN(CCO)CCn1c(Cc2ccccc2)nc2c1c(=O)n(C)c(=O)n2C
inactive: [1] | [2] | [3] | [4] | [5]

O=C(O)CCCc1ccc(N(CCCl)CCCl)cc1
active: [6] 23.3 µM | [9] 9.27 µM
not listed: [13] | [14] | [15] | [16]
inactive: all other assays above

CC(NC(C)(C)C)C(=O)c1cccc(Cl)c1 (stereo unspecified)
active: [6] 3.29 µM | [13] 23.3 µM | [14] 2.93 µM | [10] 4.14 µM | [11] 4.65 µM
not listed: [8] | [9] | [12]
inactive: all other assays above

O=c1[nH]oc2c1CCNC2
inactive: [1] | [2] | [3] | [4] | [5]

CCN[C@@H](C)Cc1ccccc1
inactive: [1] | [2] | [3] | [4] | [5]

CC(Cc1ccccc1)N(C)Cc1ccco1 (stereo unspecified)
inactive: [1] | [2] | [3] | [4] | [5]

C[C@]12CC[C@H]3[C@@H](CC[C@@]45O[C@H]4C(O)=C(C#N)C[C@]35C)[C@H]1CC[C@H]2O
inactive: [3]
active: [1] 29.6 µM | [5] 20.9 µM

CCCCCCC(=O)CCCCCC/C=C/C[C@@H](O)[C@H](O)[C@@](N)(CO)C(=O)O
inactive: [1] | [3] | [4] | [5]
